Screening results (PubChem BioAssay)
In the library only some 1.9% were active in any assay of this set; here they are far more common.
PLC-gamma1 inh – PLC-gamma1 enzyme inhibitors, primary screen, biochemical, fluorescence, purified enzyme. 1-phosphatidylinositol 4,5-bisphosphate phosphodiesterase gamma-1 (Homo sapiens), P19174. fluorogenic substrate. inhibition, % at 12.2 µM. 370,000 compounds, 0.84% hits; in the data active means inhibition above about 9.5%
Target sequence (P19174 whole entry, looked up): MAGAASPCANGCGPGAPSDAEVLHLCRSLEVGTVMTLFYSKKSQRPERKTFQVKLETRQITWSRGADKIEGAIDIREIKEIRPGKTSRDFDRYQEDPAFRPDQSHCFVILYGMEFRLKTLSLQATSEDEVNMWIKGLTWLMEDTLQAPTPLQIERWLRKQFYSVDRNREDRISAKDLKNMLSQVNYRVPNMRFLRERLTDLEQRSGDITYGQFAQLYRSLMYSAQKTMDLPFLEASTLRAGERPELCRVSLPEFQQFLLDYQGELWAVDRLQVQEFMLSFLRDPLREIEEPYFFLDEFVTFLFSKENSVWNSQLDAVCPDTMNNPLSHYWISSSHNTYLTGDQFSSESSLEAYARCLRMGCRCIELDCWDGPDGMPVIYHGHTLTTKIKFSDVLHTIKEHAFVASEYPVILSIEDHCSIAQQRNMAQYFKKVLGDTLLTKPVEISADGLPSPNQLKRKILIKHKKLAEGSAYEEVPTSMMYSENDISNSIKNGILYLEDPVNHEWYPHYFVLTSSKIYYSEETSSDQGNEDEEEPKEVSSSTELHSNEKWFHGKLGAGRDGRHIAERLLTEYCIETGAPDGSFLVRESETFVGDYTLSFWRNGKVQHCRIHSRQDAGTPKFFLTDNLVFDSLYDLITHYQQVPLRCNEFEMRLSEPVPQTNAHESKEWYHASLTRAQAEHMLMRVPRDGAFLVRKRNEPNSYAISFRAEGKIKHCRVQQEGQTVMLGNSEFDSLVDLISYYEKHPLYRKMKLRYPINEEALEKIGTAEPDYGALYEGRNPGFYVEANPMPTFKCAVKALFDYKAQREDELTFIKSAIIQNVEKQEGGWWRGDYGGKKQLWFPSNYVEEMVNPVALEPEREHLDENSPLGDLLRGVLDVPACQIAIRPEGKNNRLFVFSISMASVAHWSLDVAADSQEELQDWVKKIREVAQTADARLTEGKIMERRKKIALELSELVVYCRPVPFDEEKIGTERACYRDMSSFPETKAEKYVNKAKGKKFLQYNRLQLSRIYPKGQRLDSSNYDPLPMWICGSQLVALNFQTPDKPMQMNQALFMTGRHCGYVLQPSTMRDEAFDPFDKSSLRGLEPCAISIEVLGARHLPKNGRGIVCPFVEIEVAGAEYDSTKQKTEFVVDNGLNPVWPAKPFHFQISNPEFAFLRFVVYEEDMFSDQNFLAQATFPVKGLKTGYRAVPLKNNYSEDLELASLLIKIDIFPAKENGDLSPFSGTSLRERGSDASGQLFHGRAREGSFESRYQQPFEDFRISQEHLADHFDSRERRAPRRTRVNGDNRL
bovine MsrA act – bovine MsrA enzyme activators, primary screen, biochemical, absorbance, HTS; purified bovine MsrA, absorbance read-out; Methionine sulfoxide reductase A (Bos taurus); activation, % at 10.6 µM; AID 602163, 2012; 360,000 compounds, 0.3% hits; in the data active means activation above about 7.5%
MsrA inh – bovine MsrA enzyme inhibitors, primary screen, biochemical, absorbance, HTS; Methionine sulfoxide reductase A (Bos taurus); purified bovine MsrA, absorbance read-out; inhibition, % at 15.5 µM; 360,000 compounds, 0.75% hits; AID 651718, 2012; in the data active means inhibition above about 4.5%
PLC-beta3 inh – human PLC-beta3 inhibitors, primary screen, biochemical, fluorescence | Purified PLC-beta3, fluorogenic substrate | inhibition, % at 12.2 µM | 370,000 compounds, 0.18% hits | AID 720704, 2013
PLCgamma1 ctr – PLC-gamma1 enzyme inhibitors, counter-screen for PLC-beta3 inhibitor project, biochemical, fluorescence; shares compounds with PLC-gamma1 inh; purified PLC-gamma1, fluorogenic substrate; inhibition, % at 12.3 µM; 3,300 compounds, 3.1% hits; in the data active means inhibition above about 9.5%
PLCbeta3 conf – PLC-beta3 inhibitor confirmation, biochemical, fluorescence, purified enzyme; shares compounds with PLC-gamma1 inh; fluorogenic substrate fluorescence; inhibition, % at 12.3 µM; 3,300 compounds, 1% hits; AID 743261, 2014
Numbers stand for hits. Unless noted, no stated cut-off is given here; in the data, active means inhibition above about 11%; inactive means the rest.

What do the screens show for `CCN(CC)c1ccc(/C=N/NC(=S)NC)c(O)c1`?
PLC-gamma1 inh: inactive; bovine MsrA act: inactive; MsrA inh: inactive; PLC-beta3 inh: inactive

How did Fc1ccccc1NC(=S)N1CCN(c2ccccn2)CC1 do in these assays?
PLC-gamma1 inh: 10; bovine MsrA act: inactive; MsrA inh: inactive; PLC-beta3 inh: inactive; PLCgamma1 ctr: inactive; PLCbeta3 conf: inactive

What do the screens show for `CCOC(=O)CC1C(=O)NCCN1C(=O)c1ccc(F)cc1F` (stereo unspecified)?
PLC-gamma1 inh: inactive; bovine MsrA act: inactive; MsrA inh: inactive; PLC-beta3 inh: inactive

What do the screens show for `CC(C)[C@H](NC(=O)C1CC1)C(=O)N1CCC[C@H]1C(=O)NCCc1ccccc1Cl`?
PLC-gamma1 inh: inactive; MsrA inh: inactive; PLC-beta3 inh: inactive

How did Cc1ccc(CCNC(=O)CS(=O)Cc2nc(-c3ccccc3Cl)oc2C)cc1 (stereo unspecified) do in these assays?
PLC-gamma1 inh: 9.7; bovine MsrA act: inactive; MsrA inh: inactive; PLC-beta3 inh: inactive; PLCgamma1 ctr: inactive; PLCbeta3 conf: inactive

How did CSc1n[nH]c(-c2cccs2)n1 do in these assays?
PLC-gamma1 inh: inactive; MsrA inh: inactive; PLC-beta3 inh: inactive

What do the screens show for `C=CC[C@@H](Cc1ccc(F)cc1)C(=O)OC[C@@H]1CCCN1C(=O)[C@H](CC=C)CC(=O)N(CCO)Cc1ccccc1`?
PLC-gamma1 inh: 10.5; bovine MsrA act: inactive; MsrA inh: inactive; PLC-beta3 inh: inactive; PLCgamma1 ctr: inactive; PLCbeta3 conf: inactive

Results for COC(=O)C1=C(C)N(Cc2ccccc2C(F)(F)F)C(=NCc2ccc(C(F)(F)F)cc2)NC1CCc1ccccc1 (stereo unspecified) ?
PLC-gamma1 inh: inactive; MsrA inh: inactive; PLC-beta3 inh: inactive

Results for COc1cc(CC(=O)O)c([N+](=O)[O-])cc1OC ?
PLC-gamma1 inh: inactive; bovine MsrA act: inactive; MsrA inh: inactive; PLC-beta3 inh: inactive

How did COC(=O)[C@]12C[C@H](CC(=O)NCCC(C)C)C(=O)N(Cc3ccc(Cl)cc3Cl)C1=C[C@H](C(C)C)O[C@@H]2C1CC1 do in these assays?
PLC-gamma1 inh: inactive; PLC-beta3 inh: inactive

What do the screens show for `O=C(NC(=S)Nc1ccc(NC(=O)c2cccs2)cc1)c1ccco1`?
PLC-gamma1 inh: inactive; bovine MsrA act: inactive; MsrA inh: inactive; PLC-beta3 inh: 14.8; PLCgamma1 ctr: inactive; PLCbeta3 conf: inactive

How did COc1ccc(OCc2ccc(C(=O)O)cc2)cc1 do in these assays?
PLC-gamma1 inh: 9.9; bovine MsrA act: inactive; MsrA inh: inactive; PLC-beta3 inh: inactive; PLCgamma1 ctr: inactive; PLCbeta3 conf: inactive

Results for Cc1cc(C)n(CCOc2nonc2N)n1 ?
PLC-gamma1 inh: 11; bovine MsrA act: inactive; MsrA inh: inactive; PLC-beta3 inh: 12; PLCgamma1 ctr: inactive; PLCbeta3 conf: inactive

How did CCCNC(=O)C[C@H]1CC[C@H]2[C@@H](COc3ccc(NC(=O)c4cncs4)cc3C(=O)N2C)O1 do in these assays?
PLC-gamma1 inh: 12; PLC-beta3 inh: 11; PLCgamma1 ctr: 16; PLCbeta3 conf: 18

Results for Cc1cccc(OCC(=O)OCC(=O)N2CCCc3ccccc32)c1C ?
PLC-gamma1 inh: 11; bovine MsrA act: inactive; MsrA inh: inactive; PLC-beta3 inh: inactive; PLCgamma1 ctr: inactive; PLCbeta3 conf: inactive

Results for CCS(=O)(=O)N(C)C[C@@H]1OCc2ccccc2-c2c(n(C)c3ccccc23)C(=O)N([C@H](C)CO)C[C@@H]1C ?
PLC-gamma1 inh: inactive; MsrA inh: inactive; PLC-beta3 inh: inactive

What do the screens show for `CCN(CC)Cc1c(O)ccc2c(-c3ccccc3)cc(=O)oc12`?
PLC-gamma1 inh: inactive; bovine MsrA act: inactive; MsrA inh: inactive; PLC-beta3 inh: inactive

Results for CCc1cccc2c(N=O)c(O)[nH]c12 ?
PLC-gamma1 inh: 11; bovine MsrA act: inactive; MsrA inh: inactive; PLC-beta3 inh: inactive; PLCgamma1 ctr: inactive; PLCbeta3 conf: inactive

How did Cc1ccc(N(CC(=O)NCc2ccncc2)S(C)(=O)=O)cc1Cl do in these assays?
PLC-gamma1 inh: inactive; bovine MsrA act: inactive; MsrA inh: inactive; PLC-beta3 inh: inactive

What do the screens show for `COCCCN1C(=O)C(CC(=O)NCCCCc2ccccc2)CC(C(=O)N(C(C)C)C(C)C)=C1C` (stereo unspecified)?
PLC-gamma1 inh: inactive; bovine MsrA act: inactive; MsrA inh: inactive; PLC-beta3 inh: inactive

Results for CC(C)(C)OC(=O)N1CCc2onc(-c3ccc(Br)cc3)c2C1=O ?
PLC-gamma1 inh: inactive; bovine MsrA act: inactive; MsrA inh: inactive; PLC-beta3 inh: inactive

Results for CSC1=Nc2ccccc2N=C(N2CCCC2)C1 ?
PLC-gamma1 inh: inactive; MsrA inh: inactive; PLC-beta3 inh: inactive

Results for COCCCNC(=S)Nc1c(C)cc(C)cc1C ?
PLC-gamma1 inh: 13; bovine MsrA act: inactive; MsrA inh: inactive; PLC-beta3 inh: inactive; PLCgamma1 ctr: inactive; PLCbeta3 conf: inactive

How did N#CCNC(=O)C1c2ccccc2Oc2ccccc21 do in these assays?
PLC-gamma1 inh: 13; bovine MsrA act: inactive; MsrA inh: inactive; PLC-beta3 inh: inactive; PLCgamma1 ctr: inactive; PLCbeta3 conf: inactive

How did COc1ccccc1NC1=NCC(=O)N1Cc1ccccc1 do in these assays?
PLC-gamma1 inh: inactive; bovine MsrA act: inactive; MsrA inh: inactive; PLC-beta3 inh: inactive

Results for COc1cccc(C(=O)NC2CC3CCCC(C2)N3CC(=O)Nc2ccc(N(C)C)cc2)c1 (stereo unspecified) ?
PLC-gamma1 inh: 10.7; bovine MsrA act: inactive; MsrA inh: inactive; PLC-beta3 inh: inactive; PLCgamma1 ctr: inactive; PLCbeta3 conf: inactive

How did O=C(COc1ccccc1)N1CCN(c2ccc([N+](=O)[O-])c(N3CCCCC3)c2)CC1 do in these assays?
PLC-gamma1 inh: 12; bovine MsrA act: inactive; MsrA inh: inactive; PLC-beta3 inh: inactive; PLCgamma1 ctr: inactive; PLCbeta3 conf: inactive

What do the screens show for `Cc1cccn2cc(CCNC(=O)c3ccco3)nc12`?
PLC-gamma1 inh: inactive; bovine MsrA act: inactive; MsrA inh: inactive; PLC-beta3 inh: inactive

Results for CN(c1cccnc1)c1ccc(NC(=O)Cc2c[nH]c3ccccc23)cc1-c1ccc(C(C)(C)C)cc1 ?
PLC-gamma1 inh: inactive; MsrA inh: inactive; PLC-beta3 inh: inactive

How did Cc1ccc(-c2ccc(/C=N/NC(=S)Nc3ccccc3)o2)cc1[N+](=O)[O-] do in these assays?
PLC-gamma1 inh: 9.7; bovine MsrA act: inactive; MsrA inh: inactive; PLC-beta3 inh: inactive; PLCgamma1 ctr: inactive; PLCbeta3 conf: inactive

Results for O=C(N[C@H](C(=O)N1CCC[C@H]1C(=O)NC1CCCC1)c1ccccc1)c1ccc(Cl)c(Cl)c1 ?
PLC-gamma1 inh: inactive; MsrA inh: inactive; PLC-beta3 inh: inactive
